Assay results: PubChem BioAssay (NCI)
The panel holds about 83,000 compounds, 20% with a hit somewhere; the sample as a whole holds those more often.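 Results are percent growth after 48 hours of single-concentration exposure. 100 means growth as in untreated cells, lower positive values show inhibition; negative values down to -100 show cell death.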 Values without a mark were called inactive. Active and inactive are the calls of the source. The calls were made as follows: active = growth percent below 10; inactive = the rest.

Each molecule was assayed on CAKI-1 renal (assay: NCI-60 one-dose screen, 48 h (100 = growth as untreated, 0 = no growth, -100 = all killed)). Conditions: 10 µM unless noted.

| SMILES | growth |
| --- | --- |
| CC(CO)(CO)C(=O)O | 99% |
| O=C(O)Cc1cccc2ccccc12 | 94.6% |
| O=c1[nH]c(=O)c2cc(Cl)cc(Cl)c2[nH]1 | 92% |
| C=CCC(OC(C)=O)c1ccc(OC)c(OC)c1 (stereo unspecified) | 92.3% |
| C=CCC(OC(C)=O)c1ccc(C(C)C)cc1 (stereo unspecified) | 121% |
| COC(=O)Cc1cc(COC(C)=O)ccc1C | 116% |
| CC(=O)c1cccc(N(C)S(=O)(=O)c2ccc(C)cc2)c1 | 101% |
| N#CC1(O)CCCCC1 | 92.5% |
| CC(=O)OC(C)c1cccc(C#N)c1 (stereo unspecified) | 101% |
| CCN(C(C)=O)c1ccc([N+](=O)[O-])cc1 | 102% |
| CCOc1ccc(C(=O)NCC(C)C)cc1 | 101% |
| CCOC(=O)C(C#N)=C1CCN(C)CC1 | 92.4% |
| Cc1nc(O)cc(=O)[nH]1 | 109% |
| COC1OC(C(O)C(O)CO)C(O)C(O)C1O (stereo unspecified) | 95.6% |
| O=C(Nc1ccccc1)c1ccco1 | 95.9% |
| NC(=O)OCCO | 99.6% |

| SMILES | growth |
| --- | --- |
| CC(=O)c1ccc(C)cc1 | 109% |
| ON1CCCC1 | 92.9% |
| CC(=O)NC(CCc1ccc(Cl)c(Cl)c1)c1cccc(O)c(=O)c1 (stereo unspecified) | -0.0278% (active) |
| O=S(=O)(OCCOS(=O)(=O)c1ccccc1)c1ccccc1 | 89.8% |
| Cc1cccc2ccccc12 | 91.6% |
| O=C(OC1CCCC1)c1ccccc1Cl | 101% |
| N#CCCN1C(=O)CCC1C(=O)O (stereo unspecified) | 102% |
| CCOC(=O)C(CCC#N)(CCC#N)C(=O)OCC | 102% |
| Cc1ccc(OC(=O)c2ccccc2)cc1 | 114% |
| O=C1NC(=O)C(c2ccccc2)O1 (stereo unspecified) | 98% |
| O=C(CCl)Oc1ccc([N+](=O)[O-])cc1 | 124% |
| CCCCNC(=O)c1ccc(OCC)cc1 | 100% |
| CC(CCC#N)(CCC#N)C(=O)c1ccccc1 | 112% |
| Cc1ccc(S(=O)(=O)CCCl)cc1 | 117% |
| Cc1ccc(NC(=O)c2ccccc2Cl)cc1 | 107% |

What follows are molecules tested on A498 renal in the same assay as above. Conditions: 10 µM unless noted.

| SMILES | growth |
| --- | --- |
| CC(CO)(CO)C(=O)O | 85.3% |
| O=C(O)Cc1cccc2ccccc12 | 106% |
| O=c1[nH]c(=O)c2cc(Cl)cc(Cl)c2[nH]1 | 121% |
| C=CCC(OC(C)=O)c1ccc(OC)c(OC)c1 (stereo unspecified) | 110% |
| C=CCC(OC(C)=O)c1ccc(C(C)C)cc1 (stereo unspecified) | 87.3% |
| COC(=O)Cc1cc(COC(C)=O)ccc1C | 95.4% |
| CCCCCCCCCCCCCCCCCC(=O)NCCNC(=O)CCCCCCCCCCCCCCCCC | 101% |
| N#CC1(O)CCCCC1 | 87.9% |
| CCN(C(C)=O)c1ccc([N+](=O)[O-])cc1 | 82.5% |
| CC(C)=CCC[C@@H](C)[C@H]1CC[C@@]2(C)C3=C(CC[C@]12C)[C@@]1(C)CC[C@H](O)C(C)(C)[C@@H]1CC3 | 114% |
| CCOc1ccc(C(=O)NCC(C)C)cc1 | 92.1% |
| CCOC(=O)C(C#N)=C1CCN(C)CC1 | 100% |
| CCOC(C=O)OCC | 93.3% |
| Cc1nc(O)cc(=O)[nH]1 | 96.2% |
| COC1OC(C(O)C(O)CO)C(O)C(O)C1O (stereo unspecified) | 107% |
| CC(=O)c1ccc(C)cc1 | 94.5% |
| O=C(CC(CC(=O)c1ccccc1)c1ccccn1)c1ccccc1 | 94.2% |
| ON1CCCC1 | 97.5% |
| CC(=O)NC(CCc1ccc(Cl)c(Cl)c1)c1cccc(O)c(=O)c1 (stereo unspecified) | 36% |
| O=C(OC1CCCC1)c1ccccc1Cl | 86.6% |
| N#CCCN1C(=O)CCC1C(=O)O (stereo unspecified) | 98.9% |
| Cc1ccc(OC(=O)c2ccccc2)cc1 | 95.6% |
| O=C1NC(=O)C(c2ccccc2)O1 (stereo unspecified) | 102% |
| O=C(CCl)Oc1ccc([N+](=O)[O-])cc1 | 133% |
| CCCCNC(=O)c1ccc(OCC)cc1 | 94.2% |
| CC(CCC#N)(CCC#N)C(=O)c1ccccc1 | 89.9% |
| O=[N+]([O-])c1c(Cl)ncnc1Cl | 90% |
| Cc1ccc(S(=O)(=O)CCCl)cc1 | 95.2% |
| Cc1ccc(NC(=O)c2ccccc2Cl)cc1 | 79.2% |

These molecules were tested on CCRF-CEM leukemia in the same assay as above. Conditions: 10 µM unless noted.

| SMILES | growth |
| --- | --- |
| CC(CO)(CO)C(=O)O | 93.5% |
| O=c1[nH]c(=O)c2cc(Cl)cc(Cl)c2[nH]1 | 99.6% |
| C=CCC(OC(C)=O)c1ccc(C(C)C)cc1 (stereo unspecified) | 102% |
| COC(=O)Cc1cc(COC(C)=O)ccc1C | 96.1% |
| CCCCCCCCCCCCCCCCCC(=O)NCCNC(=O)CCCCCCCCCCCCCCCCC | 61.9% |
| CC(=O)c1cccc(N(C)S(=O)(=O)c2ccc(C)cc2)c1 | 97.7% |
| CC(=O)OC(C)c1cccc(C#N)c1 (stereo unspecified) | 97.7% |
| CCN(C(C)=O)c1ccc([N+](=O)[O-])cc1 | 98.9% |
| CCOc1ccc(C(=O)NCC(C)C)cc1 | 103% |
| CCOC(=O)C(C#N)=C1CCN(C)CC1 | 99.2% |
| CCOC(C=O)OCC | 99.1% |
| Cc1nc(O)cc(=O)[nH]1 | 106% |
| O=C(Nc1ccccc1)c1ccco1 | 107% |
| NC(=O)OCCO | 99.5% |
| CC(=O)c1ccc(C)cc1 | 108% |
| O=C(CC(CC(=O)c1ccccc1)c1ccccn1)c1ccccc1 | 103% |

| SMILES | growth |
| --- | --- |
| CC(=O)c1cccc(NS(=O)(=O)c2ccc(C)cc2)c1 | 84% |
| CC(=O)NC(CCc1ccc(Cl)c(Cl)c1)c1cccc(O)c(=O)c1 (stereo unspecified) | 4.93% (active) |
| O=S(=O)(OCCOS(=O)(=O)c1ccccc1)c1ccccc1 | 92.9% |
| Cc1cccc2ccccc12 | 102% |
| O=C(OC1CCCC1)c1ccccc1Cl | 107% |
| N#CCCN1C(=O)CCC1C(=O)O (stereo unspecified) | 108% |
| CCOC(=O)C(CCC#N)(CCC#N)C(=O)OCC | 94.7% |
| Cc1ccc(OC(=O)c2ccccc2)cc1 | 108% |
| O=C1NC(=O)C(c2ccccc2)O1 (stereo unspecified) | 101% |
| O=C(CCl)Oc1ccc([N+](=O)[O-])cc1 | 95.9% |
| CCCCNC(=O)c1ccc(OCC)cc1 | 94.9% |
| CC(CCC#N)(CCC#N)C(=O)c1ccccc1 | 93.3% |
| O=[N+]([O-])c1c(Cl)ncnc1Cl | 99.1% |
| Cc1ccc(S(=O)(=O)CCCl)cc1 | 101% |
| Cc1ccc(NC(=O)c2ccccc2Cl)cc1 | 85% |
